Data as given in PubChem BioAssay (NCATS).
Values joined by “and” are separate entries in the source; they are usually repeats but may differ in a detail not shown here. Equal entries are not always repeated. Inconclusive results are not listed. Active and inactive are the calls of the source. Unless noted, calls follow the shape of the dose curve; as a rule, active = well fitted curve in the direction sought with a large enough effect; inconclusive = small, poorly fitted or top-dose-only effect, or another doubt; inactive = no such curve, though single readings can be large; an effect the other way counts as inactive or inconclusive.

Assays:
[1] = Cellular Toxicity (caspase-3) HUV-EC-C (AID 656);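 also: 0% = DMSO basal and 100% = 100 µM tamoxifen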
Procedure, shortened: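 Read-out: luminescence proportional to caspase 3/7 activity, measured 20 min after adding Caspase-Glo 3/7 reagent. Cells (HUV-EC-C) had received compound for 16 hr at 37°C. Increases relative to DMSO and 100 uM tamoxifen gave concentration-response AC50 values.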

[2] = Cellular Toxicity (caspase-3) SHSY5Y (AID 657)
Procedure, shortened: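 Cells plated and incubated 5 h at 37 °C, dosed over a concentration range, incubated 16 h, then given Caspase-Glo 3/7 reagent for 1 h at room temperature before luminescence reading. Staurosporine (10 uM) defined full stimulation.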

[3] = Cellular Toxicity (caspase-3) H-4-II-E (AID 663); conditions: Potency: caspase-3 activation;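 also: cells exposed to compound for 16 hr before readout; 0% = DMSO basal and 100% = 100 µM tamoxifen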
Procedure, shortened: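 H-4-II-E rat hepatoma, 1500 cells/well, 5 hr settle at 37 °C; compound 16 hr, 37 °C, complete medium; Caspase-Glo 3/7, 20 min RT; luminescence. DMSO = 0%, 100 uM tamoxifen = 100%; Hill-equation AC50.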

[4] = MultiTox-Fluor Cytotoxicity Assay - LYMP1-001 - Dead Cells (AID 946);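 also: 0% = DMSO and 100% = tetraoctylammonium bromide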
Procedure, shortened: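 AC50 from Hill fit of concentration-response; data normalized to DMSO (basal) and 15 uM tetraoctylammonium bromide (100%). LYMP1-001 lymphoblastoid cells, 2500/well, 16 hr compound at 37 C; dead-cell protease fluorescence, Ex/Em 485/520.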

[5] = Cell Viability - LYMP1-002 - Assay at 16 hr (AID 948);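 also: 0% = DMSO alone and full effect = 92 µM tetraoctylammonium bromide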
Procedure, shortened: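 Acute cytotoxicity is scored as a concentration-dependent fall in intracellular ATP in a human lymphoblastoid line (LYMP1-002) after 16 hr compound exposure at 37 C, measured by luciferase luminescence.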

[6] = MultiTox-Fluor Cytotoxicity Assay - LYMP1-002 - Dead Cells (AID 960);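 also: 0% = DMSO and 100% = tetraoctylammonium bromide; nearly all actives have a fitted effect of over 60% in size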
Procedure, shortened: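 Dead-cell fluorescence (Ex/Em 485/520) after 16 h compound exposure at 37 C of LYMP1-002 lymphoblastoid cells in complete medium; AC50 by Hill equation, with data scaled between DMSO and 15 uM tetraoctylammonium bromide.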

[7] = MultiTox-Fluor Cytotoxicity Assay - LYMP1-003 - Live Cells (AID 962);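 also: 0% = DMSO only and full loss = 92 µM tetraoctylammonium bromide; cytotoxic hits lower the live-cell protease signal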
Procedure, shortened: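 Live-cell protease activity (GF-AFC substrate, 405/510 nm, 60 min at room temperature) after 16 h, 37 C compound exposure of human lymphoblastoid LYMP1-003 cells; concentration-response fitted to the Hill equation for AC50.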

[8] = Cell Viability - LYMP1-003 - Assay at 24 hr (AID 963);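 also: plate controls were DMSO only for no effect and tetraoctylammonium bromide positive control for full effect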
Procedure, shortened: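 Concentration-response qHTS: ATP loss measured by CellTiter-Glo luminescence after 24 h compound exposure at 37 C. Cells were LYMP1-003 human lymphoblastoid, 2500 per well. AC50 derived via standard Hill equation modeling.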

[9] = Cell Viability - LYMP2-011 (AID 969);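 also: 0% = DMSO only and full inhibition = 92 µM tetraoctylammonium bromide; nearly all actives have a fitted effect of over 60% in size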
Procedure, shortened: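 Cytotoxicity qHTS with ATP content as read-out: lymphoblastoid cells (2500/well) exposed to compound for 24 h at 37 C, then luciferase luminescence measured. Concentration-response data fitted with the standard Hill equation to give AC50.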

[10] = Cell Viability - LYMP2-021 (AID 974); also: % is scaled to controls: 0 for no effect and ±100 for the full control effect; nearly all actives have a fitted effect of over 55% in size
Procedure, shortened: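 AC50 values come from Hill-equation fits to CellTiter-Glo luminescence (ATP content), read after 24 hour compound exposure at 37 C of 2500 LYMP2-021 lymphoblastoid cells/well; tetraoctylammonium bromide as positive control.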

[11] = Cell Viability - LYMP2-023 (AID 975);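 also: cellular ATP measured by luciferase luminescence as viability proxy; plate controls were DMSO only for no effect and 92 µM tetraoctylammonium bromide control for full effect; nearly all actives have a fitted effect of over 55% in size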
Procedure, shortened: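 Intracellular ATP, read by CellTiter-Glo luminescence, reports viability after 24 hr compound exposure at 37 C. 2500 lymphoblastoid cells/well (LYMP2-023) seeded 5 hr beforehand; Hill fits give AC50; positive control tetraoctylammonium bromide.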

[12] = Cell Viability - LYMP2-010 (AID 981); also: % is scaled to controls: 0 for no effect and ±100 for the full control effect; nearly all actives have a fitted effect of over 55% in size
Procedure, shortened: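 CellTiter-Glo ATP luminescence measured cytotoxicity after 24 h compound exposure at 37 C. LYMP2-010 cells were seeded at 2500/well, with tetraoctylammonium bromide as control; concentration-response curves gave AC50 values by the Hill equation.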

[13] = Cell Viability - LYMP2-014 (AID 983);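 also: plate controls were DMSO only for no effect and 92 µM tetraoctylammonium bromide for full effect; nearly all actives have a fitted effect of over 50% in size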
Procedure, shortened: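 Intracellular ATP loss, read by luciferase luminescence, measures acute cytotoxicity after 24 h compound exposure of lymphoblastoid LYMP2-014 cells (2500/well, 37 C). Concentration-response data fitted to the Hill equation for AC50.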

[14] = Cell Viability - LYMP2-016 (AID 984); also: % is scaled to controls: 0 for no effect and ±100 for the full control effect; nearly all actives have a fitted effect of over 55% in size
Procedure, shortened: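 Acute toxicity in a Coriell human lymphoblastoid line is scored as loss of intracellular ATP over 24 h of treatment in complete medium. CellTiter-Glo signal is fitted across concentrations with the Hill equation to give AC50.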

[15] = Cell Viability - LYMP2-018 (AID 985);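 also: plate controls were DMSO only for no effect and tetraoctylammonium bromide at 92 µM for full effect; nearly all actives have a fitted effect of over 50% in size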
Procedure, shortened: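 Viability read as CellTiter-Glo luminescence (cellular ATP) after 24 hr compound exposure at 37 C of 2500 LYMP2-018 lymphoblastoid cells/well, pre-plated 5 hr. Hill-equation modelling gave AC50.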

[16] = Cell Viability - LYMP2-024 (AID 988);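 also: plate controls were DMSO only for no effect and 92 µM tetraoctylammonium bromide for full effect; nearly all actives have a fitted effect of over 60% in size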
Procedure, shortened: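 Cytotoxicity was taken as a decrease in ATP (CellTiter-Glo luminescence) after 24 hr compound exposure at 37 C of LYMP2-024 lymphoblastoid cells, 2500 cells/well. Concentration-response data were fitted to the Hill equation to give AC50.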

[17] = qHTS assay for small molecule activators of the p53 signaling pathway (AID 651743; active = well fitted activation curve with a large enough effect in the signal ratio, not every such curve was filed as active; the % refers to the signal ratio; also: % of control where 0% means no effect); conditions: HCT-116 p53RE-bla, beta-lactamase FRET ratio, 16 h; activation: hits give high values
Procedure, shortened: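 Following 16 hours of compound exposure at 37 C, HCT-116 cells bearing the p53RE-bla reporter were loaded with LiveBLAzer B/G FRET substrate for 2 hours at room temperature and fluorescence intensity was recorded.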

[18] = qHTS assay for small molecule disruptors of the mitochondrial membrane potential - 1 hr assay (AID 651754; calls by dose curve; also: nearly all actives have a fitted effect of over 35% in size; also: potency is read from the fitted curve at half-maximal effect)
Procedure, shortened: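 Mitochondrial potential in living HepG2 cells after 1 hr compound treatment at 37C was read with Mito-MPS dye added for a further 30 min. Red aggregate and green monomer fluorescence were measured; loss of potential leaves dye as cytoplasmic monomers.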

[19] = Cell Viability - N2a (AID 540); conditions: N2a mouse neuroblastoma cell viability; activity change, negative = cytotoxicity: at 92.2 µM (top of the series);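 also: plate controls were DMSO alone for no effect and tamoxifen control for full effect; nearly all actives have a fitted effect of over 45% in size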
Procedure, shortened: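 CellTiter-Glo ATP luminescence, read 20 min after reagent at room temperature, reported viability following 40 h compound treatment at 37 °C. N2a mouse neuroblastoma cells seeded 1500/well; Hill equation gave AC50.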

[20] = Cell Viability - LYMP1-003 - Assay at 40 hr (AID 964); also: % is scaled to controls: 0 for no effect and ±100 for the full control effect; nearly all actives have a fitted effect of over 60% in size
Procedure, shortened: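 Viability is taken as cellular ATP, read by CellTiter-Glo luminescence after 40 h of compound exposure at 37 C. Cells: human lymphoblastoid line LYMP1-003 at 2500/well; AC50 values derived by Hill-equation fitting of concentration-response data.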

Cc1cccc(N)c1C
inactive: outcome [1] | outcome [2] | Potency [3] | outcome [4] | outcome [5] | Potency [6] | outcome [7] | outcome [8] | Potency [9] | Potency [10] | Potency [11] | Potency [12] | Potency [13] | Potency [14] | Potency [15] | Potency [16] | activation [17] 12.1% | Potency [18]

c1ccc(P(c2ccccc2)c2ccccc2)cc1
inactive: Potency [19] | outcome [1] | outcome [2] | Potency [3] | outcome [4] | outcome [5] | outcome [7] | outcome [8] | Potency [20] | Potency [9] | Potency [10] | Potency [11] | Potency [13] | Potency [14] | Potency [15] | activation [17] -3.71%

O=c1ccc(=O)[nH][nH]1
inactive: Potency [19] | outcome [1] | Potency [3] | outcome [4] | outcome [5] | Potency [6] | outcome [7] | outcome [8] | Potency [20] | Potency [9] | Potency [10] | Potency [11] | Potency [12] | Potency [13] | Potency [16] | activation [17] -0.833% and -3.13%

O=S(=O)(O)F
inactive: Potency [19] | outcome [1] | Potency [3] | outcome [4] | outcome [5] | Potency [6] | outcome [7] | outcome [8] | Potency [20] | Potency [9] | Potency [10] | Potency [11] | Potency [12] | Potency [13] | Potency [14] | Potency [15] | Potency [16] | Potency [18]

Nc1c(Cl)cc([N+](=O)[O-])cc1Cl
inactive: outcome [1] | outcome [2] | Potency [3] | outcome [4] | outcome [5] | Potency [6] | outcome [7] | outcome [8] | Potency [10] | Potency [11] | Potency [12] | Potency [13] | Potency [16]
active: Potency [18] 29.8 µM

CNC(=O)O/N=C/C(C)(C)S(C)=O (configuration not stated)
inactive: outcome [1] | outcome [2] | Potency [3] | outcome [4] | outcome [5] | Potency [6] | outcome [7] | outcome [8] | Potency [20] | Potency [9] | Potency [10] | Potency [11] | Potency [12] | Potency [14] | Potency [15] | Potency [16] | activation [17] -0.482% and 5.01% | Potency [18]

C=CCOCC1CO1 (configuration not stated)
inactive: outcome [1] | outcome [2] | Potency [3] | outcome [4] | outcome [5] | outcome [7] | outcome [8] | Potency [9] | Potency [10] | Potency [11] | Potency [12] | Potency [13] | Potency [14] | Potency [15] | Potency [16] | activation [17] -3.48%

C=C(Cl)CCl
inactive: outcome [1] | outcome [2] | Potency [3] | outcome [4] | outcome [5] | Potency [6] | outcome [7] | outcome [8] | Potency [20] | Potency [9] | Potency [11] | Potency [12] | Potency [13] | Potency [15] | Potency [16] | activation [17] -0.495% | Potency [18]

O=[N+]([O-])c1ccccc1O
inactive: Potency [3] | outcome [5] | Potency [6] | outcome [7] | outcome [8] | Potency [20] | Potency [9] | Potency [11] | Potency [12] | Potency [13] | Potency [14] | Potency [16] | activation [17] -2.01% | Potency [18]

Clc1cc(Cl)c(Cl)c(Cl)c1
inactive: Potency [19] | outcome [1] | outcome [2] | outcome [4] | outcome [5] | outcome [7] | Potency [20] | Potency [9] | Potency [10] | Potency [11] | Potency [12] | Potency [13] | Potency [14] | Potency [15] | Potency [18]

CCC#N
inactive: outcome [1] | outcome [2] | Potency [3] | outcome [4] | outcome [5] | Potency [6] | outcome [7] | outcome [8] | Potency [20] | Potency [11] | Potency [12] | Potency [13] | Potency [14] | Potency [16]

N#CC(O)c1ccccc1 (configuration not stated)
inactive: Potency [19] | outcome [1] | outcome [2] | outcome [4] | outcome [5] | outcome [7] | outcome [8] | Potency [20] | Potency [9] | Potency [10] | Potency [11] | Potency [12] | Potency [13] | Potency [14] | Potency [15] | Potency [16]
